Hits are enriched below; roughly 1.3% of the tested compounds scored in any of these assays.
Gli-Sufu block: blocks Gli-Sufu signaling in a luciferase reporter; AID 588413; 0.74% of 340,000 active; Sufu-KO-LIGHT fibroblasts, Gli luciferase reporter luminescence; inhibition, % at 5 µM;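 active means inhibition above about 55%, limit read from the data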;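 further: 0% = DMSO-treated cells and 100% = wells with medium but no cells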
NCOA3 inh: human NCOA3 inhibition. Q9Y6Q9. HEK293 GAL4-SRC3 luciferase reporter, luminescence. inhibition, % at 3.6 µM. 0.17% of 360,000 active. AID 588352;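 active means inhibition above a per-campaign cutoff, the mean of all compounds plus 3 SD, cut at about 60% in these data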;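 further: 0% = DMSO-treated cells and 100% = gossypol-treated cells at 36 µM; higher means less SRC3-driven luciferase light from the GAL4 reporter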
COUP-TFII inh: NR2F2 (human) inhibition, primary screen. P24468. HEK293T NGFI-A luciferase reporter, luminescence. inhibition, % at 8.6 µM. 0.7% of 370,000 active. AID 686940;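 active means inhibition above a per-plate cutoff, mean inhibition of test wells between control levels plus 3 SD, cut at about 38% in these data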;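 further: cells cotransfected with COUP-TFII expression vector driving the NGFI-A reporter; 0% = median of COUP-TF2 test wells and 100% = reporter-only cells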
NCOA1 inh: inhibits human SRC1 coactivator; HEK293 GAL4-SRC1 luciferase reporter, luminescence; 0.12% of 360,000 active; inhibition, % at 3.6 µM; Q15788; AID 588354;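 active means inhibition above the campaign mean plus 3 SD, with each screening campaign given its own cutoff, cut at about 60% in these data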;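 further: 0% = DMSO treated cells and 100% = gossypol at 36 µM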
Target sequence (Q15788 whole entry, looked up, the tested form may be a part): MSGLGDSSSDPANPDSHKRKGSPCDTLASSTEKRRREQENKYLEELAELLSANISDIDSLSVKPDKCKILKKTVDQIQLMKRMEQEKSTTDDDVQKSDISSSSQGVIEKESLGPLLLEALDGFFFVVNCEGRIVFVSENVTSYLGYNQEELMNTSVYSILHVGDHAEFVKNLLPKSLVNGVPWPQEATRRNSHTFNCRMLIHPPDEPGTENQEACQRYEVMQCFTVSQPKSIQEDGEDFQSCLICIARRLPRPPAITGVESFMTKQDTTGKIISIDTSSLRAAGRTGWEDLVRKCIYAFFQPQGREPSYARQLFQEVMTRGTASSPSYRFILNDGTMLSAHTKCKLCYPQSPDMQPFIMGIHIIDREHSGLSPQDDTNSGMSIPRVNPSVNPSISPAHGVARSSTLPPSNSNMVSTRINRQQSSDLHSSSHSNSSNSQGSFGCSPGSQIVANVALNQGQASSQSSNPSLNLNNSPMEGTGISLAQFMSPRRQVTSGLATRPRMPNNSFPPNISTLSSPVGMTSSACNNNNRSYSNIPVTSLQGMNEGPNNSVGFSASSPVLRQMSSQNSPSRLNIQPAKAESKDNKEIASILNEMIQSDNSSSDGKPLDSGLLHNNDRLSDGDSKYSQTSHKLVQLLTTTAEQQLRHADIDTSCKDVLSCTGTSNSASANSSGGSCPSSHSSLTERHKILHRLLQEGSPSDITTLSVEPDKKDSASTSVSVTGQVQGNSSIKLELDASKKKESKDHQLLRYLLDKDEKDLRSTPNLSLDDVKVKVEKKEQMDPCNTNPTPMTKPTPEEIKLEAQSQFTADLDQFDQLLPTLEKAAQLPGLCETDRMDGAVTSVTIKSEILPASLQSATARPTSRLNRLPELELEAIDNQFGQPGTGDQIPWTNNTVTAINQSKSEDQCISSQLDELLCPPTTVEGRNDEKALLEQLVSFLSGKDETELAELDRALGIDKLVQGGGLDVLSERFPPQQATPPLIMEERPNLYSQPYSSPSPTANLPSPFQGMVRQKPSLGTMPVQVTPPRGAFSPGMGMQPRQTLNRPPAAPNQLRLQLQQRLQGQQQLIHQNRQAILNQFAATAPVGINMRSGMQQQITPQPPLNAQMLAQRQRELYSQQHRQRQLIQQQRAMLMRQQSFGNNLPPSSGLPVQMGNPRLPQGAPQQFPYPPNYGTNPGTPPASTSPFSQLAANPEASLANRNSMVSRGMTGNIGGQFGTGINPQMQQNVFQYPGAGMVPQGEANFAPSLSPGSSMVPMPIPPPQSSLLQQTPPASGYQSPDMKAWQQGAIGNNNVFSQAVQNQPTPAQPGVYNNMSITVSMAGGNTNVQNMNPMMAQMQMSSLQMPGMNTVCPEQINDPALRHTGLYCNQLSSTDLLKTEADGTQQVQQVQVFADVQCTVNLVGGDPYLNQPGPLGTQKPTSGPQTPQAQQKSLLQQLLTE
LRH-1 inv ag: NR5A2 inverse agonism in reporter assay; O00482; 0.13% of 360,000 active; HEK293T StAR-luciferase reporter, LRH-1 transfected, 24 h; inhibition, % at 3.6 µM;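 active means inhibition above the mean inhibition of all tested compounds plus 3 SD, cut at about 73% in these data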;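 further: 0% = DMSO wells and 100% = reporter-only cells lacking LRH-1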
SRC2 inh: human SRC2 (NCOA2) inhibition. HEK293 GAL4-SRC2 luciferase reporter, luminescence. inhibition, % at 9 µM. 0.17% of 370,000 active. AID 651957;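 active means inhibition above the mean inhibition of all tested compounds plus 3 SD, set per campaign, cut at about 52% in these data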;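 further: 0% = DMSO treated cells and 100% = cells given Gossypol at 36 µM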
Gal4-VP16 ctr: inhibits VP16 reporter, flagging COUP-TFII antagonist hits | inhibition, % at 8.5 µM | AID 687007 | HEK293 Gal4-VP16 luciferase reporter, luminescence | 25% of 2,500 active | shares compounds with COUP-TFII inh; in the data active means inhibition above about 13%
NR2F2 inh conf: COUP-TFII (NR2F2) inhibition, confirmation assay; shares compounds with COUP-TFII inh; HEK293 NGFI-A luciferase reporter, luminescence; inhibition, % at 8.5 µM; 45% of 2,500 active;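 active means mean inhibition over three repeats above a set limit taken from the earlier primary screen, cut at about 38% in these data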;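 further: 100% = cells given the luciferase reporter alone without the COUP-TF2 vector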
* hit, by the source's call; nt = no result given.

SMILES | Gli-Sufu block | NCOA3 inh | COUP-TFII inh | NCOA1 inh | LRH-1 inv ag | SRC2 inh | Gal4-VP16 ctr | NR2F2 inh conf
CN(C)Cc1c(C(C)(C)O)[nH]c2cc(F)ccc12 | nt | nt | -7 | nt | nt | 27 | nt | nt
CCOC(=O)/C(=C\c1ccccc1)C(=O)c1cc(C(C)=O)c(Nc2ccccc2)s1 | 11 | 9 | -3 | 5 | -1 | 10 | nt | nt
CC(NCc1ccco1)C(=O)N1CCCC1 (stereo not drawn) | nt | nt | 0 | nt | nt | 3 | nt | nt
CCCc1ccc(-c2cc(C(=O)N3CCN(c4ccccn4)CC3)c3ccccc3n2)cc1 | -68 | -29 | -6 | -66 | -38 | -52 | nt | nt
O=C(c1cc(COc2ccc3ncccc3c2)on1)N1CCCC1 | 36 | 1 | 46* | -8 | 4 | -13 | -40 | 24
Clc1ccc2nc(N3CCCCC3)[nH]c2c1 | -68 | -91 | -49 | -119 | -183 | -29 | nt | nt
CC1CC(C)C[N+](=C2C=C(N3CCCC3)CC(C)(C)C2)C1 (stereo not drawn) | 86* | 54 | 62* | 34 | 65 | -1 | 15* | 59*
Cc1cccc(NC(=O)c2onc3c2CCCC3)c1C | 11 | -63 | -35 | -75 | -161 | -35 | nt | nt
Cc1noc(C)c1NC(=O)N(C)C[C@@H]1Oc2ncc(Br)cc2C(=O)N([C@@H](C)CO)C[C@@H]1C | nt | -13 | -15 | -3 | 16 | -8 | nt | nt
CCCCOc1ncnc2c1[nH]c1ccccc12 | -10 | 10 | 49* | -6 | 12 | -8 | -60 | 33
Cc1c(CCC(=O)NCCCCCC(=O)O)c(=O)oc2c(C)c3oc4c(c3cc12)CCCC4 | 3 | 5 | -2 | -21 | 2 | 10 | nt | nt
O=C(c1ccc(S(=O)(=O)c2cccc(Cl)c2)c([N+](=O)[O-])c1)N1CCN(c2ccccn2)CC1 | 18 | 19 | 45* | -1 | 2 | 28 | 21* | 9
COc1ccc(-c2csc(NC(=O)C3=NN(c4ccccc4)C(=O)CC3)n2)cc1 | 2 | 18 | 49* | 17 | 7 | 5 | -25 | 19
N=c1c2c(n(Cc3ccccc3)c3c1CCC3)CCC2 | -4 | 40 | 41* | 23 | 52 | 10 | 9 | 37
C[C@@H]1CN([C@@H](C)CO)C(=O)CCCn2cc(nn2)CO[C@H]1CN(C)C(=O)Nc1ccc2c(c1)OCO2 | nt | nt | 18 | nt | nt | -20 | nt | nt
Cn1nc(C(F)(F)F)c(C#N)c1N1CCN(c2ccc(F)cc2)CC1 | 4 | 50 | 45* | 43 | 4 | 41 | 11 | 31
O=[N+]([O-])c1ccc(N2CCN(c3ccc([N+](=O)[O-])cc3CO)CC2)c(CO)c1 | 5 | -14 | 60* | 19 | 23 | 16 | 1 | 21
COc1ccc(/C=C2/SC(=S)N(CCCC(=O)Nc3ccccc3C(=O)O)C2=O)cc1 | 10 | 35 | 52* | 36 | 23 | 66* | 43* | 30
O=C(C1CC1)N1CCC(c2nc(-c3ccc(S(=O)(=O)NCC4CCCO4)cc3)no2)CC1 (stereo not drawn) | 20 | 32 | 45* | -3 | 16 | 30 | -4 | 20
Cc1ccc(Nc2nc3c(c(=O)[nH]2)CCCC3)cc1 | -38 | -44 | -27 | -27 | -33 | -30 | nt | nt
COC(=O)C1=C(C)N(CC(C)C)C(=S)NC1c1cccc(F)c1 (stereo not drawn) | nt | nt | -16 | nt | nt | 11 | nt | nt
COc1ccc(CN2CCC(CNC(=O)NCc3ccccc3)CC2)cc1 | nt | nt | 10 | nt | nt | -17 | nt | nt
COc1ccc(NC(=O)C2Cc3c(-c4ccc(Cl)cc4)ccnc3O2)cc1OC (stereo not drawn) | nt | 14 | 64* | 18 | 29 | 30 | 7 | 54*
COc1cccc2c1C(=O)c1c(O)c3c(c(O)c1C2=O)C[C@](O)(C(C)=O)C[C@H]3O[C@@H]1C[C@@H](N)[C@@H](O)[C@@H](C)O1 | 56* | -105 | 55* | -165 | 99* | 47 | 36* | 47*
CC(Sc1nnc2c(n1)[nH]c1ccccc12)C(=O)N(C)C1CCCCC1 (stereo not drawn) | 51 | 1 | 44* | 2 | 4 | 31 | 2 | 34
SMILES | Gli-Sufu block | NCOA3 inh | COUP-TFII inh | NCOA1 inh | LRH-1 inv ag | SRC2 inh | Gal4-VP16 ctr | NR2F2 inh conf
COc1cccc(NC(=O)n2ccc3ccc(-c4ccc5ccn(C(=O)Nc6cccc(OC)c6)c5c4)cc32)c1 | nt | nt | 5 | nt | nt | 3 | nt | nt
O=C1/C(=C/c2ccncc2)CCC/C1=C\c1ccncc1 | 1 | -22 | 84* | -165 | 30 | 74* | 66* | 90*
CS(=O)(=O)c1nc(S(=O)(=O)c2ccc(Cl)cc2)c(NCCN2CCOCC2)s1 | -3 | -1 | -3 | -3 | 10 | 1 | nt | nt
C=C1C[C@@H]2C[C@@H]2CN(S(=O)(=O)c2ccc(C)cc2)[C@@H]1COCc1ccccc1 | nt | nt | 40* | nt | 19 | -16 | -8 | 6
N#Cc1cc2ccccc2nc1SCC(=O)Nc1ccc(S(=O)(=O)N2CCCC2)cc1 | 11 | 24 | 39* | -20 | -2 | 14 | -8 | 2
O=C(CCCOc1ccccc1)Nc1ccc(Cl)c(S(=O)(=O)N2CCOCC2)c1 | 8 | 18 | 49* | 12 | 21 | 32 | 8 | 28
COc1ccc(-c2c(-c3ccccc3OC)sc3ccccc23)cc1F | nt | nt | -2 | nt | nt | 29 | nt | nt
COc1cccc(CN(C)C(=O)c2cc(COc3ccc(-n4cncn4)cc3)on2)c1 | 49 | 26 | 38* | 14 | -8 | 14 | -4 | -1
CN(CC(=O)Nc1cccc(F)c1)C(=O)c1cccc(S(=O)(=O)N2CCN(c3ccc(F)cc3)CC2)c1 | 14 | 15 | 42* | 5 | -17 | 28 | 4 | 14
Cc1cc(NNC(=O)c2cccc(C(F)(F)F)c2)nc2c1c(C)nn2C | 25 | 20 | 50* | 12 | 34 | 24 | -2 | 43*
O=C(OC12CCCN(C1)/C(=C/c1ccncc1)C2)c1ccccc1 (stereo not drawn) | nt | nt | 45* | nt | nt | 7 | 12 | 36
COc1ccc(-n2cc(-c3ccc(C)cc3)[n+]3c2SCC3)cc1 | nt | 47 | 66* | 47 | 65 | 19 | 10 | 64*
O=C(Nc1ccc2c(c1)OCCO2)C(c1cc2ccccc2o1)N1CCC(Cc2ccccc2)CC1 (stereo not drawn) | nt | 22 | 33 | 10 | 19 | 17 | nt | nt
O=C(CSc1nnc(C2CC2)n1CC1CCCO1)Nc1cccc(Cl)c1 (stereo not drawn) | -2 | -18 | 13 | -3 | 12 | -1 | nt | nt

Bioassay records deposited in PubChem BioAssay by several laboratories.
